# PubChem BioAssay (Tox21)
# Records with an inconclusive call do not appear. Entries that show only a call come without a potency. Values without a mark were called inactive. The source made the active and inactive calls. Unless noted, calls come from the whole dose curve.
# Columns and labels:
# [1] = qHTS assay to identify small molecule agonists of the vitamin D receptor (VDR) signaling pathway - cell viability counter screen (AID 743224; active = well fitted curve in the direction sought with a large enough effect in the repeat runs; an effect the other way counts as inactive or inconclusive; note: nearly all actives have a fitted effect of over 50% in size; note: potency is the fitted concentration of half-maximal effect; for activity change, negative = cytotoxicity: series mostly up to about 63 µM)
# In short: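 VDR-bla cells, 4 h after plating, exposed to compounds for 16 h at 37C; viability then read in the same wells as CellTiter-Glo luminescence after 30 min at room temperature, following the bla FRET read.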
# [2] = qHTS assay to identify small molecule agonists of the NFkB signaling pathway - cell viability counter screen (AID 1159515); note: series mostly up to about 61 µM; nearly all actives have a fitted effect of over 55% in size
# In short: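 NFkB-bla ME-180 cells, 2,000/well, plated overnight at 37 C; compound added for 5 hr at 37 C. Viability read in the same wells as the bla reporter, by CellTiter-Glo luminescence after 30 min at room temperature.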
# [3] = qHTS assay to identify small molecule agonists of the endoplasmic reticulum stress response signaling pathway (AID 1159516; active = well fitted activation curve with a large enough effect in the signal ratio in the repeat runs, not every such curve was filed as active; the % refers to the signal ratio)
# In short: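 CellSensor ESRE-bla HeLa cells, 1,500 per well, plated overnight, then exposed to compounds for 5 hr at 37 C. Beta-lactamase reporter read with LiveBLAzer B/G FRET substrate after 2 hr at room temperature, 405 nm excitation, 460 and 530 nm emission.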
# [4] = qHTS assay to identify small molecule agonists of the endoplasmic reticulum stress response signaling pathway - cell viability counter screen (AID 1159517);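 note: HeLa cells carrying an ER stress response element beta-lactamase reporter; series mostly up to about 61 µM; nearly all actives have a fitted effect of over 50% in size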
# In short: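 CellTiter-Glo was added to wells already read for beta-lactamase FRET, and luminescence was recorded 30 min later. Cells: ESRE-bla HeLa, 1,500 per well, compound exposure 5 hr at 37 C.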
# [5] = qHTS assay to identify small molecule agonists of the AP-1 signaling pathway - cell viability counter screen (AID 1159525); note: nearly all actives have a fitted effect of over 55% in size
# In short: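 ME-180 AP-1-bla, 2500 cells/well, Opti-MEM + 0.5% dialyzed FBS; overnight 37 °C; cpd 15-pt titration, 5 h 37 °C; CellTiter-Glo 30 min RT; luminescence read; normalised to TOAB and DMSO controls.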
# [6] = qHTS assay to identify small molecule agonists of the AP-1 signaling pathway (AID 1159526)
# [7] = qHTS assay to identify small molecule antagonists of the vitamin D receptor (VDR) signaling pathway - cell viability counter screen (AID 743225; active = well fitted curve in the direction sought with a large enough effect in the repeat runs; an effect the other way counts as inactive or inconclusive; note: nearly all actives have a fitted effect of over 50% in size; note: potency is the fitted concentration of half-maximal effect)
# In short: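 In this counter screen, VDR-bla HEK 293T cells receive test compound plus 3 nM final calcitriol for 16 h at 37C. Room-temperature steps of 2 h with the beta-lactamase substrate, then 30 min with CellTiter-Glo, precede the luminescence read.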
# [8] = qHTS assay to identify small molecule antagonists of the retinoid-related orphan receptor gamma (ROR-gamma) signaling pathway - cell viability counter screen (AID 1159520; active = well fitted curve in the direction sought with a large enough effect in the repeat runs; an effect the other way counts as inactive or inconclusive; note: nearly all actives have a fitted effect of over 50% in size)
# In short: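 Tet-on ROR gamma CHO cells (1,000/well) were plated 4 hr, given compounds in DMSO for 2 hr at 37 C, then induced with 1 uM final doxycycline for 16 hr. Viability was read as ATP by CellTiter-Glo luminescence after 30 min.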
# [9] = target: Nuclear receptor ROR-gamma (Homo sapiens) (UniProt P51449); experiment: qHTS assay to identify small molecule antagonists of the retinoid-related orphan receptor gamma (ROR-gamma) signaling pathway (AID 1159521; active = well fitted curve in the direction sought with a large enough effect in the repeat runs; an effect the other way counts as inactive or inconclusive; note: nearly all actives have a fitted effect of over 50% in size; note: potency is the fitted concentration of half-maximal effect;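 for activity change, negative = inhibition: CHO cells with doxycycline inducible ROR-gamma driving an RORE luciferase reporter; top concentration of the series differs between compounds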)
# In short: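 Screening format: cell-based luciferase reporter in CHO cells with doxycycline-inducible RORγ. Compound pre-exposure lasts 2 h, doxycycline is 1 uM final, induction runs 16 h at 37 C, and ONE-Glo luminescence is read.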
# [10] = target: Retinoic acid receptor RXR-alpha (Homo sapiens) (UniProt P19793); experiment: qHTS assay to identify small molecule agonists of the RXR signaling pathway (AID 1159527); note: nearly all actives have a fitted effect of over 35% in size
# In short: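 Fluorescence ratio readout (460 vs 530 nm) from GeneBLAzer RXR-alpha HEK 293T cells after 16 hr compound treatment; cells seeded 5 hr beforehand in low-serum, charcoal-stripped medium.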
# Sequence of Retinoic acid receptor RXR-alpha (Homo sapiens) (P19793 whole entry, looked up): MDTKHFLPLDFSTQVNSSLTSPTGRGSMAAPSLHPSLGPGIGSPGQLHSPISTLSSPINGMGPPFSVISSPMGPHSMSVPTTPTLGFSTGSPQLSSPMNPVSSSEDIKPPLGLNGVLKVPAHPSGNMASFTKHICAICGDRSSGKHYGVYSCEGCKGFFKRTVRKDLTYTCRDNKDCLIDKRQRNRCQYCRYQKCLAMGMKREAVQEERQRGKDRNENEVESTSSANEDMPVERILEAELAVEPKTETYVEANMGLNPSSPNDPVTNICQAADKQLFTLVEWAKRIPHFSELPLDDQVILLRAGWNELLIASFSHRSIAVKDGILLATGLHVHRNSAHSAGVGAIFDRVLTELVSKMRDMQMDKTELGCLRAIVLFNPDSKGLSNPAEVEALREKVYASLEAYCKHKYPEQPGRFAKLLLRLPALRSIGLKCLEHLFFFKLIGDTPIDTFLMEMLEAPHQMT
compound,measurement,setting,value
NC1CCC(CC2CCC(N)CC2)CC1 (stereo not given),Potency,[1],inactive
same,Potency,[2],inactive
same,Potency,[3],inactive
same,Potency,[4],inactive
same,Potency,[5],inactive
same,Potency,[6],inactive
Oc1cccc(Cl)c1Cl,Potency,[1],inactive
same,Potency,[7],inactive
same,Potency,[2],inactive
same,Potency,[3],inactive
same,Potency,[4],inactive
same,Potency,[5],inactive
Nc1nc(N)nc(Cl)n1,Potency,[1],inactive
same,Potency,[7],inactive
same,Potency,[2],inactive
same,Potency,[3],inactive
same,Potency,[8],inactive
same,Potency,[9],inactive
same,Potency,[5],inactive
same,Potency,[6],inactive
same,Potency,[10],inactive
CNC(=O)/C=C(\C)OP(=O)(OC)OC,Potency,[1],inactive
same,Potency,[7],inactive
same,Potency,[2],inactive
same,Potency,[3],inactive
same,Potency,[4],inactive
same,Potency,[5],inactive
same,Potency,[6],inactive
CCOP(=S)(NC(C)C)Oc1ccccc1C(=O)OC(C)C (stereo not given),Potency,[1],inactive
same,Potency,[7],inactive
same,Potency,[2],inactive
same,Potency,[3],inactive
same,Potency,[4],inactive
same,Potency,[9],21.7 µM (active)
same,Potency,[6],inactive
CCCCCON=O,Potency,[1],inactive
same,Potency,[7],inactive
same,Potency,[2],inactive
same,Potency,[3],inactive
same,Potency,[8],inactive
same,Potency,[9],inactive
same,Potency,[5],inactive
same,Potency,[6],inactive
same,Potency,[10],inactive
CCC(OC(C)=O)C(CC(C)NC)(c1ccccc1)c1ccccc1 (stereo not given),Potency,[7],44 µM (active)
same,Potency,[2],inactive
same,Potency,[3],inactive
same,Potency,[4],inactive
same,Potency,[5],inactive
N#CCCl,Potency,[1],inactive
same,Potency,[7],inactive
same,Potency,[2],inactive
same,Potency,[3],inactive
same,Potency,[8],inactive
same,Potency,[9],inactive
same,Potency,[5],inactive
same,Potency,[6],inactive
Cc1ccccc1OP(=O)(Oc1ccccc1C)Oc1ccccc1C,Potency,[7],inactive
same,Potency,[2],inactive
same,Potency,[3],inactive
same,Potency,[4],inactive
same,Potency,[9],54.7 µM (active)
same,Potency,[5],inactive
CCCCC(CC)COC(=O)OOC(C)(C)C (stereo not given),Potency,[1],inactive
same,Potency,[7],inactive
same,Potency,[2],inactive
same,Potency,[3],inactive
same,Potency,[8],inactive
same,Potency,[9],inactive
same,Potency,[5],inactive
same,Potency,[6],inactive
CN(C)c1ccc(N)cc1,Potency,[1],42.6 µM (active)
same,Potency,[2],inactive
same,Potency,[3],inactive
same,Potency,[4],inactive
same,Potency,[5],inactive
COc1ccc2c(c1OC)C(=O)O[C@@H]2[C@H]1c2cc3c(cc2CCN1C)OCO3,Potency,[1],inactive
same,Potency,[7],inactive
same,Potency,[2],inactive
same,Potency,[3],inactive
same,Potency,[8],inactive
same,Potency,[9],inactive
same,Potency,[5],inactive
same,Potency,[6],inactive
same,Potency,[10],inactive
C#CCC1=C(C)C(OC(=O)C2C(C=C(C)C)C2(C)C)CC1=O (stereo not given),Potency,[1],inactive
same,Potency,[2],inactive
same,Potency,[3],inactive
same,Potency,[4],inactive
same,Potency,[5],inactive
CCO/N=C(\CC)C1=C(O)CC(c2c(C)cc(C)cc2C)CC1=O (stereo not given),Potency,[2],inactive
same,Potency,[3],inactive
same,Potency,[4],inactive
same,Potency,[5],inactive
same,Potency,[6],inactive
CC(C)(C)c1ccc(OP(=O)(Oc2ccccc2)Oc2ccccc2)cc1,Potency,[1],inactive
same,Potency,[2],inactive
same,Potency,[3],inactive
same,Potency,[4],inactive
same,Potency,[6],inactive
CCc1cccc(C)c1N(C(=O)CCl)[C@@H](C)COC,Potency,[1],inactive
same,Potency,[2],inactive
same,Potency,[3],inactive
same,Potency,[4],inactive
same,Potency,[5],inactive
same,Potency,[6],inactive
CC(C)C(Br)C(=O)NC(N)=O (stereo not given),Potency,[1],inactive
same,Potency,[7],inactive
same,Potency,[2],inactive
same,Potency,[3],inactive
same,Potency,[4],inactive
same,Potency,[9],inactive
same,Potency,[6],inactive
O=Cc1ccccc1,Potency,[2],inactive
same,Potency,[3],inactive
same,Potency,[8],inactive
same,Potency,[9],inactive
same,Potency,[5],inactive
same,Potency,[6],inactive
same,Potency,[10],inactive
Clc1c(Cl)c(Cl)c(Cl)c(Cl)c1Cl,"activity change, negative = cytotoxicity",[1],2.99% [at 5.95 µM]
same,"viability change, negative = cytotoxic",[7],-2.04% [at 6.95 µM]
same,"activity, negative = cytotoxic",[2],7.25% [at 6.95 µM]
same,activation,[3],-1.07% [at 6.95 µM]
same,"activity, negative = cytotoxicity",[8],5.16% [at 8.39 µM]
same,"activity change, negative = inhibition",[9],5.22% [at 8.39 µM]
same,"viability change, negative = cytotoxic",[5],5.85% [at 6.97 µM]
same,activation,[6],-2.52% [at 6.97 µM]
same,activation,[10],5.73% [at 6.98 µM]
CCCN,Potency,[1],inactive
same,Potency,[7],inactive
same,Potency,[2],inactive
same,Potency,[3],inactive
same,Potency,[4],inactive
same,Potency,[5],inactive
same,Potency,[6],inactive
CCC(C)Br (stereo not given),Potency,[1],inactive
same,Potency,[7],inactive
same,Potency,[2],inactive
same,Potency,[3],inactive
same,Potency,[8],inactive
same,Potency,[9],inactive
same,Potency,[5],inactive
same,Potency,[6],inactive
same,Potency,[10],inactive
O=S1(=O)OCC2C(CO1)C1(Cl)C(Cl)=C(Cl)C2(Cl)C1(Cl)Cl (stereo not given),Potency,[1],49 µM (active)
same,Potency,[2],inactive
same,Potency,[3],inactive
same,Potency,[4],inactive
same,Potency,[9],19.3 µM (active)
CNN,Potency,[1],inactive
same,Potency,[7],inactive
same,Potency,[2],inactive
same,Potency,[3],inactive
same,Potency,[4],inactive
same,Potency,[5],inactive
same,Potency,[6],inactive
c1ccc2nc(N3CCNCC3)ccc2c1,Potency,[1],inactive
same,Potency,[7],inactive
same,Potency,[2],inactive
same,Potency,[3],inactive
same,Potency,[4],inactive
same,Potency,[5],inactive
same,Potency,[6],inactive
CCOC(=O)CCN(SN(C)C(=O)Oc1cccc2c1OC(C)(C)C2)C(C)C,Potency,[1],inactive
same,Potency,[7],inactive
same,Potency,[2],inactive
same,Potency,[3],inactive
same,Potency,[4],inactive
same,Potency,[9],30.6 µM (active)
same,Potency,[5],inactive
N#Cc1c[nH]cc1-c1cccc2c1OC(F)(F)O2,Potency,[1],inactive
same,Potency,[2],inactive
same,Potency,[3],inactive
same,Potency,[4],inactive
same,Potency,[9],17.2 µM (active)
same,Potency,[5],inactive
same,Potency,[6],inactive
CNC(=O)CSP(=O)(OC)OC,Potency,[1],inactive
same,Potency,[7],inactive
same,Potency,[2],inactive
same,Potency,[3],inactive
same,Potency,[4],inactive
same,Potency,[5],inactive
same,Potency,[6],inactive
Oc1ccc(Cl)c(Cl)c1,Potency,[1],inactive
same,Potency,[7],inactive
same,Potency,[2],inactive
same,Potency,[3],inactive
same,Potency,[4],inactive
same,Potency,[9],17 µM (active)
same,Potency,[5],inactive
same,Potency,[6],inactive
O.O.O.O.O.O.O.O=S(=O)([O-])[O-].[Co+2],Potency,[1],inactive
same,Potency,[7],inactive
same,Potency,[2],inactive
same,Potency,[3],inactive
same,Potency,[4],inactive
same,Potency,[5],inactive
same,Potency,[6],inactive
same,Potency,[10],inactive
CSC(=O)c1c(C(F)F)nc(C(F)(F)F)c(C(=O)SC)c1CC(C)C,Potency,[1],43.4 µM (active)
same,Potency,[2],inactive
same,Potency,[3],inactive
same,Potency,[4],inactive
same,Potency,[5],inactive
same,Potency,[6],inactive
CC(=O)C(Cl)C(=O)N(C)C (stereo not given),Potency,[1],inactive
same,Potency,[7],inactive
same,Potency,[2],inactive
same,Potency,[3],inactive
same,Potency,[4],inactive
same,Potency,[5],inactive
same,Potency,[6],inactive
same,Potency,[10],inactive
